Assay [1] addresses Nuclear respiratory factor 1 (Homo sapiens) (UniProt Q16656). In words: ATG_NRF1_CIS: Attagene CIS-FACTORIAL HepG2 Assay for human Nuclear Respiratory Factor 1 (NRF1) Orphan Gene (AID 2282987). The settings on record: HepG2 NRF1 cis-element reporter, Attagene multiplex; actives raise or lower the signal. In a few lines:
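Transcriptional reporter readout, one component of a 52-endpoint multiplexed HepG2 panel. Exposure 24 h; mRNA detected via RT-PCR and fluorescent capillary electrophoresis; fitting in both directions against DMSO.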

Assay [2] has as its target Myc proto-oncogene protein (Homo sapiens) (UniProt P01106). Briefly: ATG_Myc_CIS: Attagene CIS-FACTORIAL HepG2 Assay for human Myelocytomatosis (Myc) Proto-Oncogene Transcription Factor (AID 2282990). The note with it: HepG2, Attagene cis-reporter transcription factor activity; actives raise or lower the signal. In a few lines: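 HepG2 cells transiently transfected with multiple cis-promoter-driven reporter transcription units, so endogenous TF activity is read. After 24 h compound exposure, reporter mRNA was quantified by RT-PCR, 6-FAM labelling, HpaI digestion and capillary electrophoresis; bidirectional fit versus DMSO.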

Assay [3] is described as follows: ATG_NF_kB_CIS: Attagene CIS-FACTORIAL HepG2 Assay for human Nuclear Factor Kappa B (NF-kB) (AID 2282991). The note with it: HepG2 Attagene cis-factorial NF-kB reporter mRNA; actives raise or lower the signal. In a few lines: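 HepG2, transient multi-reporter transfection, cis promoter elements (endogenous TFs). 24 h exposure. Total RNA → RT → PCR → 6-FAM label → HpaI → CE. Gain/loss vs DMSO.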

Assay [4] is described as follows: ATG_NRF2_ARE_CIS: Attagene CIS-FACTORIAL HepG2 Assay for human Nuclear Factor Erythroid 2 Related Factor 2 (NFR2) response to Antioxidant Response Elements (ARE) (AID 2282992). The settings on record: HepG2 Attagene ARE/NRF2 reporter, transcription factor activity; actives raise or lower the signal. In outline:
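Endogenous transcription factor activity read out as reporter transcript levels (RT-PCR plus capillary electrophoresis, fluorescence) in transiently transfected HepG2 cells. Measured at 24 h after dosing; gain or loss of signal fitted versus DMSO.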

Assay [5] can be described thus: ATG_Oct_MLP_CIS: Attagene CIS-FACTORIAL HepG2 Assay for human Octamer-Binding Transcription Factor (Oct) (AID 2282993). The note with it: HepG2 Attagene cis-factorial Oct reporter, mRNA; actives raise or lower the signal. In outline:
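Transient MRTU transfection of HepG2 → 24 h compound treatment → RNA isolation, reverse transcription, PCR → 6-FAM primer extension, HpaI digest → capillary electrophoresis. Activity fitted both directions against DMSO.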

The target in assay [6] is Cellular tumor antigen p53 (Homo sapiens) (UniProt P04637). In words: ATG_p53_CIS: Attagene CIS-FACTORIAL HepG2 Assay for human p53 Transcription Factor (AID 2282994). The note with it: HepG2 p53 cis-element reporter, Attagene mRNA; actives raise or lower the signal. In a few lines: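 Endogenous p53 activity read in transiently transfected HepG2 from a cis-element-driven reporter transcript after 24 h exposure. RNA reverse-transcribed, PCR-amplified, fluorescently labelled and sized by capillary electrophoresis; gain or loss fitted against DMSO baseline.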

A short description of assay [7]: BSK_3C_TissueFactor: BioMAP Diversity Plus: 3C Assay for Tissue Factor Biomarker Activity (AID 2282997). The note with it: BioMAP 3C HUVEC, tissue factor biomarker readout; actives raise or lower the signal. In a few lines:
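Tissue factor on primary human umbilical vein endothelium was read by ELISA 24 h after dosing, gain or loss relative to DMSO. Cytotoxicity ran alongside via SRB (0.1%, TCA-fixed, 560 nm).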

Assay [8] is described as follows: BSK_3C_VCAM1: BioMAP Diversity Plus: 3C Assay for Vascular cell adhesion molecule 1 (VCAM1) Biomarker Activity (AID 2282999). The settings on record: BioMAP 3C HUVEC, VCAM1 ELISA, cytokine-stimulated; actives raise or lower the signal. In a few lines:
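Vascular primary endothelium (human umbilical vein) was exposed to chemicals and assayed 24 h later. VCAM-1 levels came from ELISA, with DMSO serving as baseline for bidirectional fitting.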
(An ELISA detects its analyte on a solid surface through an enzyme-linked reagent.)

Assay [9] can be described thus: BSK_4H_Eotaxin3: BioMAP Diversity Plus: 4H Assay for Eotaxin 3 Biomarker Activity (AID 2283000).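 As to outcome: CCL26 protein level quantified by ELISA in parallel with SRB cytotoxicity check.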 The settings on record: primary human endothelial cells (HUVEC); actives raise or lower the signal. In a few lines: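 Human umbilical vein endothelial cells (BSK_4H system) dosed with test chemical; Eotaxin-3 (CCL26) measured by ELISA 24 h after dosing. Bidirectional curve fitting relative to DMSO negative control as baseline.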

In assay [10] the target is human Peroxisome Proliferator-activated Receptor delta (PPARd), PPARD (gene 5467) (UniProt Q03181). Briefly: ATG_PPARd_TRANS: Attagene TRANS-FACTORIAL HepG2 Assay for human Peroxisome Proliferator-activated Receptor delta (PPARd) (AID 2283002; active = hit-call score of the fitted dose curve at least 0.9, where 1 is the maximum). In a few lines:
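HepG2 cells transiently transfected with multiplexed GAL4-UAS reporter units and exogenous chimeric NR-Gal4 proteins; 24 h compound exposure. Reporter mRNA measured by RT-PCR, 6-FAM labelling, HpaI digestion and capillary electrophoresis; gain of signal versus DMSO.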

Read-out in assay [11]: Intercellular Adhesion Molecule 1 (ICAM1), ICAM1 (gene 3383)
In words: BSK_3C_ICAM1: BioMAP Diversity Plus: 3C Assay for Intercellular Adhesion Molecule 1 (ICAM1) Biomarker Activity (AID 2283003). The settings on record: primary human endothelial cells (HUVEC); actives raise or lower the signal. In outline:
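Chemicals are dosed onto primary human umbilical vein endothelium (3C system). After 24 h, ICAM-1 is measured by ELISA, and responses are fitted bidirectionally relative to DMSO.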

Assay [12] concerns the target human Retinoic Acid Receptor beta (RARb), RARB (gene 5915) (UniProt P10826). Briefly: ATG_RARb_TRANS: Attagene TRANS-FACTORIAL HepG2 Assay for human Retinoic Acid Receptor beta (AID 2283004; active = hit-call score of the fitted dose curve at least 0.9, where 1 is the maximum). In outline: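 Induction of reporter mRNA from a chimeric RARb-Gal4 construct was measured by RT-PCR, FAM labelling, HpaI digestion and capillary electrophoresis. Measurements followed 24 h compound treatment of transiently transfected human HepG2 liver cells, with DMSO as baseline.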

The target in assay [13] is Retinoic acid receptor alpha (Homo sapiens) (UniProt P10276). Briefly: ATG_RARa_TRANS: Attagene TRANS-FACTORIAL HepG2 Assay for human Retinoic Acid Receptor alpha (RARa) (AID 2283005; active = hit-call score of the fitted dose curve at least 0.9, where 1 is the maximum). In outline:
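HepG2 cells transiently transfected with multiple reporter units expressing chimeric RARα-GAL4 fusion, with GAL4-UAS-driven reporters. After 24 h compound exposure, reporter mRNA induction quantified by RT-PCR and capillary electrophoresis with fluorescent labeling; gain-of-signal fitted relative to DMSO control.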

A short description of assay [14]: BSK_3C_Proliferation: Cell Proliferation Assessment in the BioMAP Diversity Plus: 3C Assay (AID 2283006).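 As to AC50: potency may reflect either rise or fall in cell number versus DMSO.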 The note with it: primary human endothelial cells (HUVEC). In outline: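 Cells (human umbilical vein endothelial, sub-confluent) receive test chemical; after 48 h they are fixed in 10% trichloroacetic acid, stained with 0.1% SRB and read at 560 nm. Activity is referenced to DMSO, fitting increases and decreases.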

Assay [15] has as its target Peroxisome proliferator-activated receptor gamma (Homo sapiens) (UniProt P37231). In words: ATG_PPARg_TRANS: Attagene TRANS-FACTORIAL HepG2 Assay for human Peroxisome Proliferator-activated Receptor-gamma (PPARg) (AID 2283007; active = hit-call score of the fitted dose curve at least 0.9, where 1 is the maximum). In outline: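 Multiplexed reporter transcription units in HepG2, 24 h dosing, reporter transcripts quantified by fluorescent RT-PCR and capillary electrophoresis. Increase over DMSO scored.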

Assay [16] has as its target Nuclear receptor subfamily 1 group I member 2 (Homo sapiens) (UniProt O75469). Briefly: ATG_PXR_TRANS: Attagene TRANS-FACTORIAL HepG2 Assay for human Pregnane X Receptor (PXR) (AID 2283008; active = hit-call score of the fitted dose curve at least 0.9, where 1 is the maximum). In outline: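 Transactivation by exogenous PXR–GAL4 fusion measured as reporter transcript induction after 24 h compound treatment of transfected human HepG2 cells. Read-out via RT-PCR and capillary electrophoresis of labelled fragments, fitted upward relative to DMSO.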

Assay [17] addresses human Retinoic Acid Receptor gamma (RARg), RARG (gene 5916) (UniProt P13631). Briefly: ATG_RARg_TRANS: Attagene TRANS-FACTORIAL HepG2 Assay for human Retinoic Acid Receptor gamma (RARg) (AID 2283009; active = hit-call score of the fitted dose curve at least 0.9, where 1 is the maximum). In a few lines:
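TRANS format measured activity of exogenous NR-GAL4 fusion (RARg) in transfected HepG2 liver cells after 24 h dosing. Induced reporter RNA was detected by RT-PCR/capillary electrophoresis fluorescence, analysed in the positive direction against DMSO.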

The target in assay [18] is human Peroxisome Proliferator-activated Receptor alpha (PPARa), PPARA (gene 5465) (UniProt Q07869). In words: ATG_PPARa_TRANS: Attagene TRANS-FACTORIAL HepG2 Assay for human Peroxisome Proliferator-activated Receptor alpha (PPARa) (AID 2283001; active = hit-call score of the fitted dose curve at least 0.9, where 1 is the maximum). In a few lines: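 Cells (HepG2) are transfected with multiple reporter transcription units, exposed to chemical for 24 h, then total RNA is reverse-transcribed and amplified. Labelled products are quantified by capillary electrophoresis; induction is referenced to DMSO.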

Inconclusive results are not listed. The source made the active and inactive calls. The calls were made as follows, unless noted: active = hit-call score of the fitted dose curve at least 0.9, where 1 is the maximum; inactive = score below 0.9.

A word on the AC50: it is the midpoint of the concentration-response curve, whichever way the signal moves.

Sequence of Peroxisome proliferator-activated receptor gamma (Homo sapiens) (P37231 whole entry, looked up): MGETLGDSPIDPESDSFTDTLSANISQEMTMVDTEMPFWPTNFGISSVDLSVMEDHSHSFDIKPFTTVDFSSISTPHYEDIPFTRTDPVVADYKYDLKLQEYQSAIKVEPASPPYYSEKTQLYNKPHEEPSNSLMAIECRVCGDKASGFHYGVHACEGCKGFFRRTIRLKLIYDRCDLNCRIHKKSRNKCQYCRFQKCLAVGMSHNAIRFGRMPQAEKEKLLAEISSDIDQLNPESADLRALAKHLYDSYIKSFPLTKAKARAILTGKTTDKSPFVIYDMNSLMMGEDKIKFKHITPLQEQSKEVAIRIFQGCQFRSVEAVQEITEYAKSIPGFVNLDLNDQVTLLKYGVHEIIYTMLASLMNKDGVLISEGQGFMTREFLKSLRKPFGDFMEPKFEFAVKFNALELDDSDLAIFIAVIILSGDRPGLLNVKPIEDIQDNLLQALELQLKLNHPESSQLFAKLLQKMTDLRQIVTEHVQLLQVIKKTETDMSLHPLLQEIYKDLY
Sequence of human Peroxisome Proliferator-activated Receptor delta (PPARd), PPARD (gene 5467) (Q03181 whole entry, looked up, the tested form may be a part): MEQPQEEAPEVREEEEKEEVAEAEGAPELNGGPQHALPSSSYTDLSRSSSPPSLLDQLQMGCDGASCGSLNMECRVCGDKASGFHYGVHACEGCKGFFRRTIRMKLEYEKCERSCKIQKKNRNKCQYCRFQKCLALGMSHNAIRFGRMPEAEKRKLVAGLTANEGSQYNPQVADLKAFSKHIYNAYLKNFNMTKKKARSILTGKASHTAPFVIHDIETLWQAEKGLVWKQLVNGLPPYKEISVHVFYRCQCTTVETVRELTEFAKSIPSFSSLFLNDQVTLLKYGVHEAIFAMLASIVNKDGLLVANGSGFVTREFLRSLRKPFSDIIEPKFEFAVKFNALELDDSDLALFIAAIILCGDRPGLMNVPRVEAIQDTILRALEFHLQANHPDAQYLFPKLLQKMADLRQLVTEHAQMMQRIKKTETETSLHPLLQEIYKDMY
Sequence of Retinoic acid receptor alpha (Homo sapiens) (P10276 whole entry, looked up, the tested form may be a part): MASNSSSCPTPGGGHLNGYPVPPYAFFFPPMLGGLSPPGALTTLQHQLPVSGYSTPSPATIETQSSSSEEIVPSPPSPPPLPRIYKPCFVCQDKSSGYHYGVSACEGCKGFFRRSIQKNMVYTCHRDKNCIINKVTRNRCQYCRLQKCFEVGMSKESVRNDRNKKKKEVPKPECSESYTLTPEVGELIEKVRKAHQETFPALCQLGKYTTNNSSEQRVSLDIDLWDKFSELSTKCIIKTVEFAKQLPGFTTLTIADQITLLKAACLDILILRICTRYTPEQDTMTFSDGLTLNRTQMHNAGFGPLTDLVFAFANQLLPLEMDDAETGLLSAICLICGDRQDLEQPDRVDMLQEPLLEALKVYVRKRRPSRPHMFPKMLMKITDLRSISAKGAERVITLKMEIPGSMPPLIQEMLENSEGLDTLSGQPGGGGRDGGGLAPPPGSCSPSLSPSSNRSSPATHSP
Sequence of Cellular tumor antigen p53 (Homo sapiens) (P04637 whole entry, looked up): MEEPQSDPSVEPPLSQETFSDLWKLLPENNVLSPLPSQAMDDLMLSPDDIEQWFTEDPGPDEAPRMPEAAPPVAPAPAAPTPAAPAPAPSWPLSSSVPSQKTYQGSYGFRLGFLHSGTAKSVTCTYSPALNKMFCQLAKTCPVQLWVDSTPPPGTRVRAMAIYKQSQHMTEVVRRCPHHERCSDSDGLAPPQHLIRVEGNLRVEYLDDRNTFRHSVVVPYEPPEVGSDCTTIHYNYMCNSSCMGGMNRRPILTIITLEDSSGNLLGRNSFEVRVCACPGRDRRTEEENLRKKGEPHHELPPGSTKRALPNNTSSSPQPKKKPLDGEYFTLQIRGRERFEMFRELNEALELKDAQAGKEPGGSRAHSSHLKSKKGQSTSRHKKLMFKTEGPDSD
Sequence of Myc proto-oncogene protein (Homo sapiens) (P01106 whole entry, looked up): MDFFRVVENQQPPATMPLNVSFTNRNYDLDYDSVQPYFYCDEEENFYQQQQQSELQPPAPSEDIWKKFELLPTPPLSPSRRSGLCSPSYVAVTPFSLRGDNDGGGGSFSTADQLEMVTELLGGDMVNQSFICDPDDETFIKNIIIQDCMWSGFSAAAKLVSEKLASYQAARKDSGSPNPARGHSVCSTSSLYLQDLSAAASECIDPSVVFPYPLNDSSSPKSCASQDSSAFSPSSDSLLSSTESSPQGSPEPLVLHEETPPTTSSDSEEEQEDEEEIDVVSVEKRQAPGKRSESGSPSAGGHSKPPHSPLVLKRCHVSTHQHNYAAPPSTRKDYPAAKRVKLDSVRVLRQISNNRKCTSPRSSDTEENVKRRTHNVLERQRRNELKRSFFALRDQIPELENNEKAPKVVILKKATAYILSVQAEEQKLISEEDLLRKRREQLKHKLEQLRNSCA
Sequence of Nuclear receptor subfamily 1 group I member 2 (Homo sapiens) (O75469 whole entry, looked up, the tested form may be a part): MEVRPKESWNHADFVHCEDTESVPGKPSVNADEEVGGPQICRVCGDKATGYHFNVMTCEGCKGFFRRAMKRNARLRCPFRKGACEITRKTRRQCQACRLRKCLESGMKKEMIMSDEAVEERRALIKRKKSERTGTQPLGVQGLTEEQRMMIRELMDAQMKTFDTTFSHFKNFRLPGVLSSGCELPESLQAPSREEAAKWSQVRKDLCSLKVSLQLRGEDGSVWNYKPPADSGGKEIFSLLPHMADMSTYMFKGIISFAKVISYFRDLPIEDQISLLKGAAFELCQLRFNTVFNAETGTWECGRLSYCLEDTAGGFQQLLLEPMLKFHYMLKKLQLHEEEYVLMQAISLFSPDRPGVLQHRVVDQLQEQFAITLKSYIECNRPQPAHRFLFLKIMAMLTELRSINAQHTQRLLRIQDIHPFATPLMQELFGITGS
Sequence of Nuclear respiratory factor 1 (Homo sapiens) (Q16656 whole entry, looked up): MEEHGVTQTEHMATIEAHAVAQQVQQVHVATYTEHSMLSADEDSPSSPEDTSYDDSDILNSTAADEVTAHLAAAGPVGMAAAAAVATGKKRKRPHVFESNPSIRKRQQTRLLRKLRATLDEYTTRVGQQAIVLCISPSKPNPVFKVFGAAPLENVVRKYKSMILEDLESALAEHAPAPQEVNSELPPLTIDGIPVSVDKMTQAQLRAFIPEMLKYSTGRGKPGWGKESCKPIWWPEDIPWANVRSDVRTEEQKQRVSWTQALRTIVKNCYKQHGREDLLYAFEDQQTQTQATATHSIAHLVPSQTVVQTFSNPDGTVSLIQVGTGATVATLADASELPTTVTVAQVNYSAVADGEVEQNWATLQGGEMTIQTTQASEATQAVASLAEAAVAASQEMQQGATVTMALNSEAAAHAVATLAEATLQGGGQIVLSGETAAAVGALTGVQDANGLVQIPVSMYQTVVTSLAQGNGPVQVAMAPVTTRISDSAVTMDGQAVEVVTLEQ
Sequence of human Peroxisome Proliferator-activated Receptor alpha (PPARa), PPARA (gene 5465) (Q07869 whole entry, looked up): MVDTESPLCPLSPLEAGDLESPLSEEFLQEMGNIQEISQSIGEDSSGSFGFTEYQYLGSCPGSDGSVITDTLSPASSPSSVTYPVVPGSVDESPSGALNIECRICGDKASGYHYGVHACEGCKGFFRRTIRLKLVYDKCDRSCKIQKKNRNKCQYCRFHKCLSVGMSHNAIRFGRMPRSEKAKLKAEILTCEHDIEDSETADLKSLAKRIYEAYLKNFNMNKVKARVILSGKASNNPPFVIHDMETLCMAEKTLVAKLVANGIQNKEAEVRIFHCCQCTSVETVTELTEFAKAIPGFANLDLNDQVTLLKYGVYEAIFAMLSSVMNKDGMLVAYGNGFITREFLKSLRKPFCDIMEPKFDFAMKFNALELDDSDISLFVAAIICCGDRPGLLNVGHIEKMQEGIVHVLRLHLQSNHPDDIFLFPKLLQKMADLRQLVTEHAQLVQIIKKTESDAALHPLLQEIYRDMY
Sequence of human Retinoic Acid Receptor beta (RARb), RARB (gene 5915) (P10826 whole entry, looked up, the tested form may be a part): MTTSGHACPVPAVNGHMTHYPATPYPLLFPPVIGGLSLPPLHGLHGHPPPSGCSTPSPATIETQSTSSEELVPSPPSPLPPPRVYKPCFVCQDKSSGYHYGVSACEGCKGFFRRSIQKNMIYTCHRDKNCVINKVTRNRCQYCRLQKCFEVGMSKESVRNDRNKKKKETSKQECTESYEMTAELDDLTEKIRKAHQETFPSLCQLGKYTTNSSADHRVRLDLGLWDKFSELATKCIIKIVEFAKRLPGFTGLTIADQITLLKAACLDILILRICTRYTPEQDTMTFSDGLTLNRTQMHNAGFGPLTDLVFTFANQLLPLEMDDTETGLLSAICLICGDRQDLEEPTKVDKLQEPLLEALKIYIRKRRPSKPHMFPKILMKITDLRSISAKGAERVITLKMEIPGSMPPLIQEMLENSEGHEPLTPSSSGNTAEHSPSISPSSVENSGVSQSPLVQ
Sequence of human Retinoic Acid Receptor gamma (RARg), RARG (gene 5916) (P13631 whole entry, looked up, the tested form may be a part): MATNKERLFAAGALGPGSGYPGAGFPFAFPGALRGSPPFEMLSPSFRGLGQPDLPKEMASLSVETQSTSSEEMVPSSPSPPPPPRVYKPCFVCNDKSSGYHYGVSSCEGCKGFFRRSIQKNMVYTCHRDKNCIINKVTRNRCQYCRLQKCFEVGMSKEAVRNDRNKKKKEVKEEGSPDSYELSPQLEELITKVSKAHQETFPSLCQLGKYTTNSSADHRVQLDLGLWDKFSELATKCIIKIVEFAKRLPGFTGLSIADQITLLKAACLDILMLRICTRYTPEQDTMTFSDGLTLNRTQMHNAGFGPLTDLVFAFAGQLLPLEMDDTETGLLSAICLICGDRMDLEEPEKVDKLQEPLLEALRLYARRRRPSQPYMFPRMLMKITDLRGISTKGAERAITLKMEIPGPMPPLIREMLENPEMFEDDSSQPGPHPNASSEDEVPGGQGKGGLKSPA

With `Cc1cc(O)c(C(C)(C)C)cc1C(C)(C)C`, the outcome in assay [1], in [2], in assay [3], in assay [5], in assay [6] and in assay [10] was inactive. Also, the call in assay [12], in assay [13], in [15] and in assay [17] was inactive. Besides, the AC50 in assay [4] was 11.1 µM (active); in assay [7], 3.4 µM (active); in assay [8], 4.42 µM (active); in [9], 4.12 µM (active); in assay [11], 8.46 µM (active); in [14] it was 2.36 µM (active). The AC50 in assay [16] is 3.47 µM (active).
Regarding `CN(C(=O)C(F)(F)C(F)(F)C(F)(F)F)[Si](C)(C)C`, the call in assay [1], in assay [2], in [3], in [4], in assay [5] and in assay [6] was inactive. Besides, the result in assay [7], in assay [8], in assay [9], in [18], in assay [10] and in assay [11] was inactive. For the same molecule, the result in [13], in assay [14], in assay [15] and in assay [16] was inactive.
Turning to `O=S(=O)(Cl)C(F)(F)C(F)(F)C(F)(F)C(F)(F)C(F)(F)C(F)(F)C(F)(F)C(F)(F)F`, the call in assay [1], in assay [2], in [3], in assay [5], in assay [6] and in assay [7] was inactive. Besides, the result in assay [8], in assay [9], in assay [18], in assay [10], in assay [11] and in [12] was inactive. The result in assay [13], in assay [14], in assay [16] and in [17] was inactive. Also, the AC50 in assay [4] was 70.3 µM (active); in assay [15], 34.9 µM (active).
Consider `Cc1cc(C)c(O)c(C(C)(C)C)c1`, for which the molecule was called inactive in assay [1], in assay [2], in assay [3], in [5], in assay [6] and in assay [10]. In addition, the molecule was classed as inactive in assay [15]. Also, the AC50 in [4] was 52.2 µM (active); in assay [7], 26.9 µM (active); in [8], 31.6 µM (active); in assay [9], 30.4 µM (active); in assay [11], 30.4 µM (active); in assay [14] it was 20 µM (active). In assay [16], the concentration at half-maximal activity (AC50) is 16.2 µM (active).

For the origin of these results see PubChem BioAssay (EPA / NIEHS).
